Assay outcomes (PubChem)
Pf Dd2 inh – inhibitors of Plasmodium falciparum Dd2 growth | P. falciparum Dd2 growth, SYBR Green, 72 h | Potency, µM (titrated, usually from 28.9 µM), for the others: at the highest dose activity, negative = inhibition, usual class: inhibitors | 4.3% of 120,000 active; active = well fitted inhibition curve with a large enough effect;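 note: plate controls were DMSO vehicle for no effect and reference drug for full effect; nearly all actives have a fitted effect of over 65% in size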
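Readout: SYBR Green fluorescence, 485 nm excitation, 535 nm emission, after ~16 h lysis at 37C. Before that, Dd2-infected red cells (2.5% hematocrit) grew 72 h with compound, 29 uM top final concentration.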
The depositor's hits bear a star; [ ] = another dose, or the depositor's remark. Many of the other results were omitted from the sample, so hits are more common in it than they were. Potency is the fitted concentration of half-maximal effect.

For Cc1nc2c(c(-c3ccc(O)cc3)n1)CN(Cc1ccc(F)cc1)CC2 the results were Pf Dd2 inh -5.8%.
For C[S+](=O)([O-])N1CC2(CCN(C(=O)CCC(=O)O)C2)Cc2ccccc21 (centres undefined) the results were Pf Dd2 inh -5.5%.
For O=C(CCc1ccnc(N2CCCC2)c1)NCc1ccc(F)c(Cl)c1 the results were Pf Dd2 inh 3.16µM*.
For C[S+](=O)([O-])N1CC2ON=C(C(=O)N3CCOCC3)C2C1 (centres undefined) the results were Pf Dd2 inh 17.9%.
Screening Cc1cc(-c2cc3c(cn2)CN(Cc2ccc4[nH]ccc4c2)CCN3)ccn1 returned Pf Dd2 inh -18.9%[44.1 µM].
For O=C(c1cccn2c(=O)c3cc(Cl)ccc3nc12)N1CCN(c2ccccc2F)CC1 the results were Pf Dd2 inh inactive.
`CNC(=O)CCn1ncc2cc(OCc3ccccc3-c3cc(F)ccc3C)ccc21` gave Pf Dd2 inh 3.16µM*.
`c1ccc(Nc2cc3c(cn2)CN(Cc2ccn[nH]2)CCN3)cc1` gave Pf Dd2 inh inactive.
For COc1ccc(NC(=O)Cn2cc(S(=O)(=O)c3ccccc3)c(=O)c3cc4c(cc32)OCO4)cc1 the results were Pf Dd2 inh -15.8%.
Screening Cc1ccc(-c2nnc(SCC(=O)NC3CCCC3)nc2-c2ccc(C)cc2)cc1 returned Pf Dd2 inh 5.01µM*.
Screening COc1ccccc1N1CCN(CC(O)COc2ccc(Cl)c(C)c2)CC1 (centres undefined) returned Pf Dd2 inh 56.1%.
For O=C1CCN(C(=O)C2CCN(S(=O)(=O)c3ccccc3)CC2)CCCCCCN1 the results were Pf Dd2 inh 16.4%.
For Cc1ccc(-n2ncc(C(=O)NCCCN3CCCCC3)c2C2CCN(C(=O)OC(C)(C)C)CC2)c(C)c1 the results were Pf Dd2 inh 8.91µM*.
For CN1CCCCCC(O)c2cc(C(=O)NCc3cccc(C(F)(F)F)c3)ccc21 (centres undefined) the results were Pf Dd2 inh 10µM*.
CC1(C)[C@H](Cc2cc(CN3CCOCC3)on2)C[C@@H]1NC(=O)Nc1ccc(F)cc1 was read as Pf Dd2 inh inactive.
For CN(C)C(=O)c1nc(-c2ccc(Cl)nc2)c2ccccn12 the results were Pf Dd2 inh -4.0%.
For COCCN1C(=O)c2ccccc2C(C(=O)NCCC(C)C)C12CCCC2 (centres undefined) the results were Pf Dd2 inh -19.3%.
`N#Cc1cc2c(=O)n3ccccc3nc2n(-c2nnc(SCc3ccccc3)s2)c1=O` gave Pf Dd2 inh inactive.
Screening COc1cccc(C2CNC(=O)c3nc(-c4ccc(C(=O)N(C)C)o4)[nH]c3C2)c1 (centres undefined) returned Pf Dd2 inh inactive.
Screening COc1ccc(CC(=O)N2CCN(c3cc(-c4ccccc4)[nH]n3)CC2)cc1OC returned Pf Dd2 inh 4.1%.
`CNC(=O)[C@@H]1CN(C(=O)Cc2ccccc2Br)C[C@H]1CO` gave Pf Dd2 inh 0.8%.
For CN1CCC2(Cc3ccccc3CN([S+](C)(=O)[O-])C2)C1 (centres undefined) the results were Pf Dd2 inh -20.2%[44.1 µM].
CS(=O)(=O)CCNC(=O)C1CCCN(C2CCN(Cc3cccnc3)CC2)C1 (centres undefined) was read as Pf Dd2 inh 18.6%.
CN1CCN(c2ccc3nnc(-c4cc(C(=O)Nc5cccc(Cl)c5)ccn4)n3n2)CC1 was read as Pf Dd2 inh inactive.
Cc1[nH]cnc1CN1CCCC(C(=O)Nc2ccc(-c3cccc(F)c3)cc2)C1 (centres undefined) was read as Pf Dd2 inh 10µM*.
`COc1ccccc1CC(=O)N1CCCc2ncc(C(=O)Nc3ccc(OC)c(OC)c3)cc21` gave Pf Dd2 inh -33.9%.
For Cc1ccc(C(=O)Nc2nc3ccc(S(=O)(=O)N4CCCC4)cc3s2)cc1 the results were Pf Dd2 inh 4.6%.
For COCCn1cnnc1C(C)NC(=O)c1cn(C2CCC(N)CC2)nn1 (centres undefined) the results were Pf Dd2 inh -9.7%.
Screening CN1C(=O)C2(CCN(Cc3ccsc3)C2)c2ccccc21 (centres undefined) returned Pf Dd2 inh 5.62µM*.
COc1ccc(CC(=O)Nc2sc3c(c2C(=O)Nc2c(C)cccc2C)CCCCC3)cc1 was read as Pf Dd2 inh 9.4%.
Screening CC(=O)c1ccc(NC(=O)c2ccc3c(c2)N(Cc2cccc(Cl)c2)C(=O)c2ccccc2S3=O)cc1 (centres undefined) returned Pf Dd2 inh 11.2µM*.
Screening CC1(C(=O)NCCc2ccccc2)CCCCC(=O)N1 (centres undefined) returned Pf Dd2 inh 7.7%.
For O=C(Cn1c(=O)oc2ccccc21)N1CCC2(CC1)CC(OCC1CC1)CCO2 (centres undefined) the results were Pf Dd2 inh -3.5%.
Screening COCCNC(=O)c1cc(-c2ccc(C)nc2)cc2ncn(C)c12 returned Pf Dd2 inh -4.8%[44.1 µM].
For Cc1ccccc1C(=O)N1CCn2c(nn(-c3ccncc3)c2=O)C1 the results were Pf Dd2 inh 10.0%[44.1 µM].
For O=C(c1ccc(-c2cccnc2)nc1)N1CCCC(c2ccccc2)CC1 (centres undefined) the results were Pf Dd2 inh -16.0%.
Screening CCn1cc(-c2ccncc2)cc1C(=O)NCc1ccc(SC)cc1 returned Pf Dd2 inh inactive.
`O=C1N(C2CCN(Cc3ccncc3F)CC2)C(c2ccncc2)C12CCCCC2` (centres undefined) gave Pf Dd2 inh -23.7%.
`NCCn1cc(C(=O)N(Cc2ccccn2)CC2CCCO2)nn1` (centres undefined) gave Pf Dd2 inh -11.2%.
`Cn1c(CNC(=O)c2cc[nH]c2C2CCCNC2)nc2ccccc21` (centres undefined) gave Pf Dd2 inh -4.3%.
Screening CCc1cc(N2CCOCC(O)(CN3CCCC3)C2)nc(N2CCCC2)n1 (centres undefined) returned Pf Dd2 inh 5.62µM*.
`CCn1ncc(N2CCC(NC(=O)CCC3CCCCC3)CC2)cc1=O` gave Pf Dd2 inh inactive.
Cc1ccc(CNC(=O)CC2CCCN(c3cnn(CC4CC4)c(=O)c3)C2)cc1C (centres undefined) was read as Pf Dd2 inh inactive.
Screening O=C([C@@H]1C[C@H](Oc2cccnc2)CN1C(=O)CC1CCCCC1)N1CCCC1 returned Pf Dd2 inh inactive.
CCOc1ccc(-c2ccc(NS(=O)(=O)c3cc(C)ccc3OC)cc2)nn1 was read as Pf Dd2 inh 10µM*.
CCOc1ccc(C(=O)N2CCN(c3cc(-c4ccc(F)cc4)[nH]n3)CC2)cc1OCC was read as Pf Dd2 inh inactive.
COc1cc(NC(=O)c2cccc(F)c2)ccc1NC(=O)c1cc2ccccc2o1 was read as Pf Dd2 inh 5.6%.
For COc1ccc(Cn2c3c(c(=O)n2Cc2ccccc2)CCN(Cc2cccc(O)c2)C3)cc1 the results were Pf Dd2 inh inactive.
CCS(=O)(=O)c1ncc(N(Cc2ccccc2)Cc2ccco2)c(C(=O)Nc2ccccc2C)n1 was read as Pf Dd2 inh -15.7%.
